{"source": "PubChem BioAssay (NCATS)", "note": "Inconclusive results are not listed. Where a call stands in place of a potency, no number is given. The source made the active and inactive calls. The call rests on the fitted dose curve."}
{"experiment": "Primary qHTS for Huh7 cytotoxicity: counterscreen for inhibitors of MERS-S pseudotyped particle cell entry (AID 1479147)", "settings": "cell viability read-out; series mostly up to 57.1 µM"}
{"compound": "COc1cc([C@@H]2c3cc4c(cc3[C@@H](O[C@@H]3O[C@@H]5CO[C@@H](C)O[C@H]5[C@H](O)[C@H]3O)[C@H]3COC(=O)[C@H]23)OCO4)cc(OC)c1OP(=O)(O)O", "Potency": "inactive"}
{"compound": "CC(Cc1ccc(O)c(O)c1)C(C)Cc1ccc(O)c(O)c1", "note": "(centres undefined)", "Potency": "inactive"}
{"compound": "CC1CCCC(O)CCCCCc2cc(O)cc(O)c2C(=O)O1", "note": "(centres undefined)", "Potency": "inactive"}
{"compound": "CCCCCCCCCCCCCC[n+]1ccc(C)cc1", "Potency": "inactive"}
{"compound": "CC(CN1c2ccccc2Sc2cccnc21)N(C)C", "note": "(centres undefined)", "Potency": "inactive"}
{"compound": "O=C1CSC2(CCN(CCCN3c4ccccc4Sc4ccc(Cl)cc43)CC2)N1", "Potency": "inactive"}
{"compound": "CCCCC(=O)O[C@H]1CC[C@H]2[C@@H]3CCc4cc(O)ccc4[C@H]3CC[C@]12C", "Potency": "inactive"}
{"compound": "Cc1cc(-n2c(=O)[nH]c(=O)n(C)c2=O)ccc1Oc1ccc(S(=O)(=O)C(F)(F)F)cc1", "Potency": "inactive"}
{"compound": "COC(=O)N[C@H](C(=O)N1CCC[C@H]1c1ncc(-c2ccc(-c3ccc(-c4cnc([C@@H]5CCCN5C(=O)[C@@H](NC(=O)OC)C(C)C)[nH]4)cc3)cc2)[nH]1)C(C)C", "Potency": "inactive"}
{"compound": "CCCCCCCC(=O)CC[C@@H]1[C@@H](C/C=C\\CCCC(=O)OC(C)C)[C@@H](O)C[C@H]1O", "Potency": "inactive"}
{"experiment": "Primary qHTS for inhibitors of MERS-S pseudo-typed particle cell entry (AID 1479149); further: nearly all actives have a fitted effect of over 60% in size; further: potency means the concentration at half of the fitted maximal effect", "settings": "MERS-S pseudotyped particle entry, luciferase; series mostly up to 57.1 µM"}
{"compound": "C[C@H](Oc1cc(-c2cnn(C3CCNCC3)c2)cnc1N)c1c(Cl)ccc(F)c1Cl", "Potency": "12.6 µM (active)"}
{"compound": "CC(C)N1CCN(c2ccc(OC[C@@H]3CO[C@@](Cn4cncn4)(c4ccc(Cl)cc4Cl)O3)cc2)CC1", "Potency": "inactive"}
{"compound": "CCCCC(=O)OCC(=O)[C@]1(O)Cc2c(O)c3c(c(O)c2[C@@H](O[C@H]2C[C@H](NC(=O)C(F)(F)F)[C@H](O)[C@H](C)O2)C1)C(=O)c1c(OC)cccc1C3=O", "Potency": "14.1 µM (active)"}
{"compound": "C/C(=C(\\CCOC(=O)c1ccccc1)SS/C(CCOC(=O)c1ccccc1)=C(/C)N(C=O)Cc1cnc(C)nc1N)N(C=O)Cc1cnc(C)nc1N", "Potency": "inactive"}
{"compound": "CCN1/C(=C/C=C/C=C/c2sc3ccccc3[n+]2CC)Sc2ccccc21", "Potency": "11.2 µM (active)"}
{"compound": "FC(F)(F)C(F)(F)C(F)(F)C(F)(F)C(F)(F)F", "Potency": "inactive"}
{"compound": "C=CC(=O)Nc1cc(Nc2nccc(-c3cn(C)c4ccccc34)n2)c(OC)cc1N(C)CCN(C)C", "Potency": "31.6 µM (active)"}
{"compound": "CC1(C)[C@@H](O[C@H]2O[C@H](C(=O)O)[C@@H](O)[C@H](O)[C@H]2O[C@@H]2O[C@H](C(=O)O)[C@@H](O)[C@H](O)[C@H]2O)CC[C@]2(C)[C@H]3C(=O)C=C4[C@@H]5C[C@@](C)(C(=O)O)CC[C@]5(C)CC[C@@]4(C)[C@]3(C)CC[C@@H]12", "Potency": "inactive"}
{"compound": "CC1=CC(=C(c2ccc(N)cc2)c2ccc(N)cc2)C=CC1=N", "Potency": "7.08 µM (active)"}
{"compound": "Cc1cc(/C=C/c2ccc3cc(N(C)C)ccc3[n+]2C)c(C)n1-c1ccccc1", "Potency": "5.01 µM (active)"}
{"compound": "CCC1OC(=O)C(C)C(OC2CC(C)(OC)C(O)C(C)O2)C(C)C(OC2OC(C)CC(N(C)C)C2O)C(C)(O)CC(C)C2NC(COCCOC)OC(C2C)C1(C)O", "note": "(centres undefined)", "Potency": "inactive"}
{"compound": "CC[C@@H](C(=O)O)[C@@H]1O[C@@H]([C@@H](C)[C@H](O)[C@H](C)C(=O)[C@H](CC)[C@H]2O[C@]3(C=C[C@@H](O)[C@]4(CC[C@@](C)([C@H]5CC[C@](O)(CC)[C@H](C)O5)O4)O3)[C@H](C)C[C@@H]2C)[C@@H](C)C[C@@H]1C", "Potency": "0.355 µM (active)"}
{"compound": "Clc1cc(Cl)c(OCC#CI)cc1Cl", "Potency": "inactive"}
{"compound": "NC(=O)c1cccc2cn(-c3ccc(C4CCCNC4)cc3)nc12", "note": "(centres undefined)", "Potency": "25.1 µM (active)"}
